The text below walks through data of the supplement of paper PMC10127200.

“And” between values parts separate entries of the source, which are not always exact repeats. Identical values can stand only once. Counter-ions that a name gives are not always drawn.

One assay has as its system HEPG2. Put plainly: Euclidean distance of Cell Painting phenotypic profile (signed KS, 77 features) to DMSO centroid (dimensionless distance); 5 or 10 uM (library dependent); higher = stronger phenotypic change vs DMSO (phenoactivity). Particulars: 48 h. The method in brief: (§1)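 At 10 or 5 uM, as set by the library, and 0.1% DMSO final, compounds were applied for 48 h to five cancer lines and one healthy fibroblast line. Stained cells were imaged confocally at 20X in 9 fields per well, and Harmony extracted 77 features scored as signed Kolmogorov-Smirnov statistics against vehicle wells on the same plate. Profiles underwent plate-position correction, correlation weighting and replicate averaging at the top dose. Phenoactivity is the Euclidean distance from each such profile to the median vehicle profile.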
For the compound `OC(Cn1cncn1)(Cn1cncn1)c1ccc(F)cc1F` [Fluconazole], the Euclidean distance was determined as 0.443.

Turning to `Cc1ccc(=O)n(-c2ccccc2)c1` [Pirfenidone], the Euclidean distance was 0.297. `CN(C)CCC=C1c2ccccc2CCc2ccccc21` [Amitriptyline HCl] registered an Euclidean distance of 1.48. `CO[C@@H]1[C@@H](O[C@@H]2O[C@H](C)[C@@H](O[C@H]3C[C@@](C)(O)[C@@H](OC(=O)CC(C)C)[C@H](C)O3)[C@H](N(C)C)[C@H]2O)[C@@H](CC=O)C[C@@H](C)[C@@H](O)/C=C/C=C/C[C@@H](C)OC(=O)C[C@H]1OC(C)=O` [Josamycin] gave an Euclidean distance of 1.01. Still for that read-out and setting: as for `C[C@H]1NCc2cc(-c3ccc4c(=O)c(C(=O)O)cn(C5CC5)c4c3OC(F)F)ccc21` [Garenoxacin], the figure is 0.463; as for `Cc1ccc2c(c1)C(=O)C1(O)CCN(c3ccccc3)C1=N2` (single isomer, unassigned; (-)) [(-)-Blebbistatin], 1.13. On the same count and under the same terms, as for `C=CCCCCCCCCC(=O)[O-].C=CCCCCCCCCC(=O)[O-].[Zn+2]` [Zinc Undecylenate], the figure is 0.358.

A further assay relates to OVCAR4. The assay is described as above. Particulars: 48 h. The method in brief: as §1
Take `CO/N=C(\C(=O)N[C@@H]1C(=O)N2C(C(=O)O)=C(CSC(=O)c3ccco3)CS[C@H]12)c1csc(N)n1` [Ceftiofur]: the Euclidean distance was 1.07. In turn, `C[C@H](CCC(=O)O)[C@H]1CC[C@H]2[C@@H]3[C@H](O)C[C@@H]4C[C@H](O)CC[C@]4(C)[C@H]3C[C@H](O)[C@]12C` [Cholic acid] came in with an Euclidean distance of 1.12. The same measure, in the same setting: with `O=c1oc2cc(O)ccc2s1` [Tioxolone] the figure was 1.29.

For `Cc1cnc(Nc2ccc(OCCN3CCCC3)cc2)nc1Nc1cccc(S(=O)(=O)NC(C)(C)C)c1`, the Euclidean distance worked out at 3.56. For `CCCNC(C)C(=O)Nc1ccccc1C` (configuration not stated) [Prilocaine], the Euclidean distance was 0.974. `C[C@H]1CNC(=O)c2cnn3ccc(nc23)N[C@H](C)c2cc(F)ccc2O1` registered an Euclidean distance of 4.45. Still for that read-out and setting: as for `CNCCc1ccccn1` [Betahistine mesylate], the figure is 0.933; as for `CCN1CCC[C@H]1CNC(=O)c1cc(S(N)(=O)=O)ccc1OC` [Levosulpiride], 1.77. `S=C(NCc1ccc2c(c1)OCO2)N1CCN(c2ncnc3c2oc2ccccc23)CC1` [Amuvatinib (MP-470)] came in with an Euclidean distance of 1.2.

With `Cc1ccc(NC(=O)C2(c3ccc4c(c3)OC(F)(F)O4)CC2)nc1-c1cccc(C(=O)O)c1` [VX-809 (Lumacaftor)], the Euclidean distance worked out at 1.02. As to `CCOC(=O)c1ccc(O)cc1` [Ethylparaben], the Euclidean distance was found to be 1.31.

For the compound `CCCCCCCCCCCCCCCC(=O)O[C@@H]1[C@@H](O)[C@@H](O)[C@@H]([C@H](NC(=O)[C@@H]2C[C@@H](CCC)CN2C)[C@H](C)Cl)O[C@@H]1SC` [Clindamycin palmitate HCl], the Euclidean distance turned out to be 1.08. In the case of `CC(=O)c1c(C)c2cnc(Nc3ccc(N4CCNCC4)cn3)nc2n(C2CCCC2)c1=O`, the Euclidean distance is 5.52 and 5.47. The same measure, in the same setting: as for `CC(C)c1ccc(NC(=O)Cn2cnc3c2c(=O)n(C)c(=O)n3C)cc1`, the figure is 1.16; as for `Cc1ccc(C(=O)Nc2ccc(CN3CCN(C)CC3)c(C(F)(F)F)c2)cc1C#Cc1cnc2cccnn12`, 4.29.

The compound `CO[C@@H]1[C@H](OC(=O)/C=C/C=C/C=C/C=C/C(=O)O)CC[C@]2(CO2)[C@H]1[C@@]1(C)O[C@@H]1CC=C(C)C` [Fumagillin] displayed an Euclidean distance of 3.29. Same read-out and setting: as for `O=C(NC1CCNCC1)c1n[nH]cc1NC(=O)c1c(Cl)cccc1Cl`, the figure is 3.69; as for `C[C@H](CS)C(=O)N1CCC[C@H]1C(=O)O` [Captopril], 0.714; as for `O=C(OCc1ccccc1)c1ccccc1` [Benzyl benzoate], 1.33. Consider `CCCC(=O)[O-].[Na+]` [Sodium butyrate], for which the Euclidean distance stood at 1.51. The same measure, in the same setting: as for `N#CCNC(=O)c1ccc(-c2ccnc(Nc3ccc(N4CCOCC4)cc3)n2)cc1` [Momelotinib (CYT387)], the figure is 2.48; as for `CCc1c2c(nc3ccc(OC(=O)N4CCC(N5CCCCC5)CC4)cc13)-c1cc3c(c(=O)n1C2)COC(=O)[C@]3(O)CC` [Irinotecan HCl Trihydrate], 3.1; as for `COC(=O)CCC(=O)CN` [Methyl Aminolevulinate Hydrochloride], 1.34. Regarding `O=C(O)c1ccccc1O` [Salicylic acid], the Euclidean distance stood at 1.08.

For `CCCC(=O)Nc1ccc(OCC(O)CNC(C)C)c(C(C)=O)c1` (configuration not stated) [Acebutolol HCl], the Euclidean distance was 1.34. Compound `CC(=O)O[C@H]1C(=O)[C@@]2(C)[C@H]([C@H](OC(=O)c3ccccc3)[C@]3(O)C[C@H](OC(=O)[C@H](O)[C@@H](NC(=O)c4ccccc4)c4ccccc4)C(C)=C1C3(C)C)[C@]1(OC(C)=O)CO[C@@H]1C[C@@H]2O` [Paclitaxel] registered an Euclidean distance of 2.73.

Take `Nc1cc(Cl)c(N=C2NCCN2)c(Cl)c1` [Apraclonidine HCl]: the Euclidean distance was determined as 2. Same read-out and setting: with `COc1ccccc1OCC(O)CN1CCN(CC(=O)Nc2c(C)cccc2C)CC1` (configuration not stated) [Ranolazine] the figure was 1.09; with `C1=N/C2=N/c3ccc(OCCN4CCCC4)c(c3)COC/C=C/COCc3cccc(c3)C(=C1)N2` [Pacritinib (SB1518)], 3.42. The same measure, in the same setting: with `CCOC(=O)[C@H](CCc1ccccc1)N[C@@H](C)C(=O)N1[C@H](C(=O)O)C[C@H]2CCCC[C@@H]21` [Trandolapril] the figure was 0.99.

As to `CC(=C(CCOC(=O)C(C)C)SSC(CCOC(=O)C(C)C)=C(C)N(C=O)Cc1cnc(C)nc1N)N(C=O)Cc1cnc(C)nc1N` (stereo in doubt) [Sulbutiamine], the Euclidean distance turned out to be 1.49. As for `CCN(CCO)CCCC(C)Nc1ccnc2cc(Cl)ccc12` (configuration not stated) [Hydroxychloroquine Sulfate], the Euclidean distance amounted to 3.58. Same read-out and setting: as for `CC(C)c1onc(-c2c(Cl)cccc2Cl)c1COc1ccc(/C=C/c2cccc(C(=O)O)c2)c(Cl)c1`, the figure is 1.02. Still for that read-out and setting: with `OC(Cn1cncn1)(Cn1cncn1)c1ccc(F)cc1F` [Fluconazole] the figure was 1.44; with `Cc1ccc(=O)n(-c2ccccc2)c1` [Pirfenidone], 1.38; with `CN(C)CCC=C1c2ccccc2CCc2ccccc21` [Amitriptyline HCl], 1.99. Still for that read-out and setting: with `CO[C@@H]1[C@@H](O[C@@H]2O[C@H](C)[C@@H](O[C@H]3C[C@@](C)(O)[C@@H](OC(=O)CC(C)C)[C@H](C)O3)[C@H](N(C)C)[C@H]2O)[C@@H](CC=O)C[C@@H](C)[C@@H](O)/C=C/C=C/C[C@@H](C)OC(=O)C[C@H]1OC(C)=O` [Josamycin] the figure was 1.06; with `C[C@H]1NCc2cc(-c3ccc4c(=O)c(C(=O)O)cn(C5CC5)c4c3OC(F)F)ccc21` [Garenoxacin], 1.08; with `Cc1ccc2c(c1)C(=O)C1(O)CCN(c3ccccc3)C1=N2` (single isomer, unassigned; (-)) [(-)-Blebbistatin], 1.46. Regarding `C=CCCCCCCCCC(=O)[O-].C=CCCCCCCCCC(=O)[O-].[Zn+2]` [Zinc Undecylenate], the Euclidean distance was 1.9.
